Data as given in PubChem BioAssay AID1817 (Sanford-Burnham Center for Chemical Genomics, 2009).
Out of some 290,000 compounds screened, about 50 (0.02%) were called active. For the sample, actives were picked, then their nearest neighbours and some compounds at random. Measured potencies and affinities stand elsewhere. Values without a mark were called inactive.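 The calls were made as follows: active = displacement of at least 50% at 20 µM, with a fluorescence ratio check between 0.3 and a set limit; inactive = the rest.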

What follows are compounds tested against E3 ubiquitin-protein ligase SIAH1 (Homo sapiens) (UniProt Q8IUQ4) (assay: blockers of Siah-1 interaction with plectin peptide – biochemical, fluorescence polarization, rhodamine-plectin, uHTS, primary screen (AID 1817;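 also: plate controls were Siah plus tracer with DMSO for no effect and tracer alone without Siah for full effect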)). Settings: Siah-1 / rhodamine-plectin peptide fluorescence polarization; at 20 µM; stronger effect = higher value.
Chain of E3 ubiquitin-protein ligase SIAH1 (Homo sapiens) (Q8IUQ4 whole entry, looked up): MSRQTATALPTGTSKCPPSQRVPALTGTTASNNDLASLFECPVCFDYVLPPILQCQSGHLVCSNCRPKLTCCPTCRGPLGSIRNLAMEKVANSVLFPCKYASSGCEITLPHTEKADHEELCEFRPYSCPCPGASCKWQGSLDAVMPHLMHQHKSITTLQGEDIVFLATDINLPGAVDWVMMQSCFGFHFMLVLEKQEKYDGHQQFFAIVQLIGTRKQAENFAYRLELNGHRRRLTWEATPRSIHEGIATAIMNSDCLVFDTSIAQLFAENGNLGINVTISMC

Structure (SMILES) | displacement
Cc1ccc(N2C(=O)NC(=O)/C(=C\C=C\c3ccco3)C2=O)cc1 | 12.1%
CCCCCn1c(NC(=O)c2ccco2)c(C(=O)OCC)c2nc3ccccc3nc21 | 64.6% (active)
Cc1cccc(C)c1NC1=NCCCCS1 | -1.2%
CC(C)c1ccc(N2C(=O)NC(=O)/C(=C/C=C/c3ccco3)C2=O)cc1 | 51.8% (active)
CCCCn1c(NC(=O)c2ccco2)c(C(=O)OCC)c2nc3ccccc3nc21 | 4.9%
O=[N+]([O-])c1ccc(N2CCNCC2)cc1NCc1ccco1 | -3.7%
O=C1NC(=S)N(Cc2ccco2)C(=O)/C1=C\c1cccs1 | 21.3%
CC(C)c1ccc(N2C(=O)NC(=O)/C(=C\C=C\c3ccco3)C2=O)cc1 | 14.6%
CCCCn1c(NS(=O)(=O)c2ccc(C)cc2)c(C(=O)OCC)c2nc3ccccc3nc21 | 34.7%
O=C(O)C1C2CCC(O2)C1C(=O)Nc1ccc(F)c(F)c1 (stereo not given) | 10.6%
COCCCn1c(N)c(C(=O)OCCOC)c2nc3ccccc3nc21 | 2.9%
C=C1C(=O)O[C@H]2C[C@@H](C)[C@@H]3C=CC(=O)[C@@]3(C)C[C@H]12 | 12.6%
COc1ccc(NC(=O)N2CCC3(CC2)OCCO3)cc1 | -2.3%
C=C1C(=O)O[C@@H]2C[C@@H](C)[C@@H]3C=CC(=O)[C@@]3(C)[C@@H](O)[C@H]12 | 4.7%
CCCC12CN3CCN(C1)CC(CCC)(C3)C2=O | 8.2%
CCOC(=O)c1c(NS(=O)(=O)c2ccccc2)n(CCCOC)c2nc3ccccc3nc12 | 67% (active)
Cc1cc(C=O)c(C)n1C1CCCCC1 | 2.7%
CCOC(=O)c1c(N)n(CCCOC(=O)c2ccco2)c2nc3ccccc3nc12 | 2.6%
Cc1ccccc1-n1c(O)c(/C=N/N2CCOCC2)c(=O)[nH]c1=S | 2.7%
C=C1C(=O)O[C@@H]2C[C@@H](C)[C@H]3C=CC(=O)[C@]3(O)C[C@@H]12 | 51.6% (active)
